Laboratory results reported in PubChem BioAssay (NCATS).
Records with an inconclusive call do not appear. Unmarked numbers belong to inactive results. Calls follow the shape of the dose curve; as a rule, active = well fitted cell-killing curve with a large enough effect; inconclusive = small, poorly fitted or top-dose-only effect, or effect the other way; inactive = flat fitted curve, though single readings scatter.
% is scaled to controls: 0 for no effect and ±100 for the full control effect.

These molecules were tested on Tov-21-G (assay: Primary qHTS to identify gynecologic anti-cancer compounds using libraries of approved drugs and bioactive compounds (AID 1345084; also: nearly all actives have a fitted effect of over 55% in size)). Details: Gynecologic cancer cell panel viability, ATPlite luminescence, 48 h; series mostly up to 57.5 µM; activity change, negative = cytotoxicity: at the top concentration.
How it was run: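 Five-point cytotoxicity, 48 h drug exposure at 37 C, 5% CO2, on cells seeded 16 h beforehand. ATP content read by ATPlite luminescence.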
In the case of `CC1(C)CC[C@]2(C(=O)OC3OC(CO)C(O)C(O)C3O)CC[C@]3(C)C(=CCC4[C@@]5(C)C[C@@H](O)[C@H](OC6OC(C(=O)O)C(O)C(O)C6O)C(C)(C)C5CC[C@]43C)[C@@H]2C1` (some centres undefined), the activity change, negative = cytotoxicity is reported as 3.24% [at 11.6 µM]. With `O=[N+]([O-])c1cc(Cl)ccc1S(=O)(=O)N1CCN(Cc2ccccc2)CC1` the “activity change, negative = cytotoxicity” value was -17.3%. With `COc1cc(C(=O)OC[C@H]2O[C@@H](OC(C)(C)C(=O)O)[C@H](O)[C@@H](O)[C@@H]2O)cc(OC)c1O` the “activity change, negative = cytotoxicity” value was 9.13% [at 25.3 µM]. With `C/C=C(/C)C(=O)OC1C2OC2C2(CO2)C2C3OC(=O)C(C)C3CCC12C` (centres undefined) the “activity change, negative = cytotoxicity” value was -1.45% [at 38.5 µM]. With `COc1cccc(CNc2ccc(S(=O)(=O)Nc3nc4ccccc4s3)cc2)c1O` the “activity change, negative = cytotoxicity” value was 9.88%. `C[C@]1(O)CC[C@@H]2C(C(=O)O)=CO[C@@H](O[C@@H]3O[C@H](CO)[C@@H](O)[C@H](O)[C@H]3O)[C@@H]21` was tested, and the “activity change, negative = cytotoxicity” value was 7.33% [at 38.5 µM]. For `C/C=C(\C)C(=O)OC[C@H]1O[C@@H](O[C@H]2[C@@H](O[C@H]3O[C@H](CO)[C@@H](O)[C@H](O)[C@H]3O[C@@H]3O[C@H](CO)[C@@H](O)[C@H](O)[C@H]3O)O[C@H](COC(=O)/C(C)=C/C)[C@@H](O)[C@@H]2O)[C@H](O)[C@@H](O)[C@@H]1O`, the activity change, negative = cytotoxicity was -10% [at 11.6 µM]. For `C=CC(C)(CC/C=C(\C)C(=O)OC)OC1OC(COC(=O)CC(C)(O)CC(=O)O)C(O)C(O)C1O` (centres undefined), the “activity change, negative = cytotoxicity” value was -1.54% [at 25.3 µM]. `OC[C@H]1O[C@@H](Oc2cc(O)cc(-c3cc4ccc(O[C@@H]5O[C@H](CO)[C@@H](O)[C@H](O)[C@H]5O)cc4o3)c2)[C@H](O)[C@@H](O)[C@@H]1O` was tested, and the “activity change, negative = cytotoxicity” value was -12.6% [at 25.3 µM].
